Yeast superoxide = lowers age-related superoxide in aged yeast cells; S. cerevisiae aged cells, superoxide DHE fluorescence; stronger effect = lower value; hit rate 0.18% among 330,000; superoxide response (% of plate mean), % at 10 µM; AID 2690;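 active means superoxide response under a set limit, about three screen SD below normal, cut at about 65% in these data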;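 further: yeast aged for seven days with compound at 30 °C before DHE staining; 100% = average MFI of all compound-treated wells on the plate with controls excluded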
aDG glyco up = increases alpha dystroglycan glycosylation; Pro5-aDG cells, alpha-DG glycosylation AlphaScreen (IIH6); 0% Pro5, 100% B10-LARGE cell signal; activation, % at 10 µM; hit rate 0.22% among 360,000; AID 624168;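 active means activation of at least 8% versus controls, or a plate z-score of at least 8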;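 further: Pro5 are CHO cells carrying HIG-tagged alpha-DG that lacks glycosylation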
FAS TE block = FAS thioesterase (human) inhibition. P49327. recombinant FAS-TE, OMFH fluorogenic substrate, fluorescence endpoint. inhibition, % at 15 µM. hit rate 0.67% among 360,000;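 active means compounds whose normalised, plate-corrected inhibition of enzyme fluorescence in the single-dose primary screen is 50% or more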;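 further: 0% = DMSO with enzyme and 100% = substrate without enzyme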
Target sequence (P49327 whole entry, looked up): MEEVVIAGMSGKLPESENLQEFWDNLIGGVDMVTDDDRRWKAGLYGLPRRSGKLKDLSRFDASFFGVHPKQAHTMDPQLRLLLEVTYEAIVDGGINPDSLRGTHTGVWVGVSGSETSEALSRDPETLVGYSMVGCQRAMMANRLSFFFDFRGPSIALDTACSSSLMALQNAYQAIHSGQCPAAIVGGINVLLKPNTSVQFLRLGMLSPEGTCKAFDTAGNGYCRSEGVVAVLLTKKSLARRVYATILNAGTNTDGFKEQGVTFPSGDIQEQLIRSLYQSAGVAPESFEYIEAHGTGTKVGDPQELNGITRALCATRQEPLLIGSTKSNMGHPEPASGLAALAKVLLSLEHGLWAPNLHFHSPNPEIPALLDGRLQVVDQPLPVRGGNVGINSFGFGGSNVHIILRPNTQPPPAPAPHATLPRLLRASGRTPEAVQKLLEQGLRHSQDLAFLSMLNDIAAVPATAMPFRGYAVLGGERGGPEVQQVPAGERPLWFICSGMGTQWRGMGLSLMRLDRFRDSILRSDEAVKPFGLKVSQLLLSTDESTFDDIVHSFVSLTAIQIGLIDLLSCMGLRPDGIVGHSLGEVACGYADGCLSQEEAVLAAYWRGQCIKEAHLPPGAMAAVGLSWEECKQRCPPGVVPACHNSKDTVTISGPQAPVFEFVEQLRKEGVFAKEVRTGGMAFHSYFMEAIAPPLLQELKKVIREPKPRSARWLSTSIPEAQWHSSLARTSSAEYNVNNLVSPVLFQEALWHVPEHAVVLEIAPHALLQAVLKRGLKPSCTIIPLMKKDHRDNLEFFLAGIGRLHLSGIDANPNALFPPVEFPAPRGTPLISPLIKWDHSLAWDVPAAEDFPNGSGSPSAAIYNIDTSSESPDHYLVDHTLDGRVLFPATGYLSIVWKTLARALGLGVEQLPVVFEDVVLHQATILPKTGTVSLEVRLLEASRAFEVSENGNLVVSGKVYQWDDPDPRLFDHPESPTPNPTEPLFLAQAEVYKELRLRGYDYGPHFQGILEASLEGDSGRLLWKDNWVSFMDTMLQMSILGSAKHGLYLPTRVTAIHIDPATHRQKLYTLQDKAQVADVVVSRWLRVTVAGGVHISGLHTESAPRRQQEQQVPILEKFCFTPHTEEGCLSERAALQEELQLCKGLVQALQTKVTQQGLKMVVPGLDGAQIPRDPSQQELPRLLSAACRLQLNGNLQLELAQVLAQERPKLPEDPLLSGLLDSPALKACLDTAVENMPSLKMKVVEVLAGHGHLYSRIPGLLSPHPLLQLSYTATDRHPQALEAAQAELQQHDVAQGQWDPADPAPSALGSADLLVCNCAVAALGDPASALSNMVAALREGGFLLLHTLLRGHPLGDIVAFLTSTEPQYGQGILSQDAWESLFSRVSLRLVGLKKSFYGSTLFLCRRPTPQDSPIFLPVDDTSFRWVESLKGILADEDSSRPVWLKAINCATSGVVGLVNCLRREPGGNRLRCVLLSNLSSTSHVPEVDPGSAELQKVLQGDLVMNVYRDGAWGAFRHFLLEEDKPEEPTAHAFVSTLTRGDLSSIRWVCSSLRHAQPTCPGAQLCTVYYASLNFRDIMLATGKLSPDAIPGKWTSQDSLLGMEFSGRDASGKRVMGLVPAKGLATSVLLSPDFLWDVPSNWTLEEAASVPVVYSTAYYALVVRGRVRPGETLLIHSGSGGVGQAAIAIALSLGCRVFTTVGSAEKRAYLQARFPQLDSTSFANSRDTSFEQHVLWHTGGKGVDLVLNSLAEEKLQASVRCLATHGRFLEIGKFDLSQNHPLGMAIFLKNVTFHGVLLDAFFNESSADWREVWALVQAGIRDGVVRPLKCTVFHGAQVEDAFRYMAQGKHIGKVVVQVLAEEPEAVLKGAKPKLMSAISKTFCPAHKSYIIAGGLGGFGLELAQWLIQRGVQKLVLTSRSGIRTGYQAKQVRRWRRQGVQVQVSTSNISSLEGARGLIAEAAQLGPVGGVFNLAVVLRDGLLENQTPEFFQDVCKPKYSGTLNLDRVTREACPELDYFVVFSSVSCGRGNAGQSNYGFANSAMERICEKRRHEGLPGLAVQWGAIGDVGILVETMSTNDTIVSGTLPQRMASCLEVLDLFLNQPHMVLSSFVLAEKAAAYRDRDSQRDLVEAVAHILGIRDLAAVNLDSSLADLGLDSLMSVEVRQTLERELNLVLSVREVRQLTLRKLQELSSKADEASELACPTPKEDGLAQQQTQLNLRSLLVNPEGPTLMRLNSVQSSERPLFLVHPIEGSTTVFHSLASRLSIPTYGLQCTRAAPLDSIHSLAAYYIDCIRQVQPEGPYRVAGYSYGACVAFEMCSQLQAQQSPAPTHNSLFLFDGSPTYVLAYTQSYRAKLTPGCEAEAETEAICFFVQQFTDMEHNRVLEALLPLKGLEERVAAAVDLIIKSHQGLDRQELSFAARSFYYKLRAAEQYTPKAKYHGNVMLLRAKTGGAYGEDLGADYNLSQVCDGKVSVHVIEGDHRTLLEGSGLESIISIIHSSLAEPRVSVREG
Mot1-301 SUMO = inhibitors of SUMOylation pathway: yeast Mot1-301 growth rescue | S. cerevisiae Mot1-301 growth rescue, ATP luminescence, 38.5C; percent above DMSO median, 100 means doubled | growth rescue, % at 18.8 µM | hit rate 1% among 320,000;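 active means every valid replicate shows activation above 250% relative to neutral control wells; inactive means the rest, any valid replicate at or below 250%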;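 further: OY570 slx delta 5 strain wells were the positive control but not used for scaling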
MPTP inh = blocks calcium-induced mitochondrial swelling; isolated mouse mitochondria, Ca2+ swelling absorbance, 30 min; inhibition, % at 10 µM; hit rate 1.4% among 360,000;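 active means inhibition of 50% or more, scaled per plate between neutral and stimulator controls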;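 further: 0% = DMSO wells given calcium and 100% = 1 mM EGTA wells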
H9c2 protect = myocardial damage modulation in H9c2 cells. AID 588492. protection from H2O2 cell death, % at 20 µM. H9c2 cardiomyocytes, H2O2 injury protection, ATPLite, 2 h. hit rate 0.63% among 360,000;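 active means compounds giving at least 50% protection of heart cells from peroxide-induced death in the single-dose screen, raw or plate-pattern-corrected value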;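 further: 0% = DMSO wells with peroxide and 100% = DMSO wells without peroxide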
Mot1 SUMO dose = inhibits SUMO pathway, affecting Mot1-301 yeast growth | shares compounds with Mot1-301 SUMO | S. cerevisiae Mot1-301 galactose growth, ATP luminescence, 24 h; -100 = growth of slx-deleted rescue strain | growth activity, percent, % at 42 µM | 2,300 tested, under 10 active | AID 493004;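 active means Signal drops as the depositor expects, and the fitted half-maximal dose is no more than ten times the top valid tested dose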;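 further: more negative values mean stronger growth rescue toward the control strain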
Numbers without * were called inactive; i = inactive; nt = no result given; + = active, no number; [ ] = another dose, or the depositor's remark. This is a sample that favours compounds with a hit; in the whole collection about 3.8% have one here.

SMILES | Yeast superoxide | aDG glyco up | FAS TE block | Mot1-301 SUMO | MPTP inh | H9c2 protect | Mot1 SUMO dose
CC12C(=O)N(c3nccs3)C(=O)C1(C)C1CCC2O1 (stereo not given) | nt | 2 | -2 | nt | 1 | 5 | nt
Cc1ccc(-c2csc3nnc(SCc4csc(C)n4)n23)cc1 | 99 | 0 | -5 | -16 | -1 | 2 | nt
COC(=O)c1cc(C(=O)OCC(=O)NCc2ccc3c(c2)OCO3)cc([N+](=O)[O-])c1 | 110 | 0 | 32 | 11 | -10 | 5 | nt
CCOc1ccc(-n2cc(C(=O)NCCOC)c3cc(OC)c(OC)cc3c2=O)cc1 | 109 | 0 | -6 | 810* | 0 | 11 | 0
O=C(CSc1ncnc2c1oc1ccccc12)Nc1nc2ccccc2s1 | 110 | 0 | -1 | 39 | 3 | -17 | nt
CC1(C)CCC(=O)C=C1Nc1ccc(F)c(Cl)c1 | 100 | 0 | -1 | -13 | 3 | 0 | nt
Cc1cc(F)ccc1S(=O)(=O)Nc1ccccc1C(=O)Nc1ccc2[nH]c(=O)[nH]c2c1 | 109 | 2 | 9 | 370* | 1 | 14 | 0
O=C1OCCN1c1ccccc1 | nt | 0 | -8 | nt | 0 | 2 | nt
COc1ccccc1N1CCN(C(=O)C2CCN(S(=O)(=O)c3ccc(C)cc3)CC2)CC1 | 105 | 0 | 4 | 989* | -1 | 9 | 0
CCN1C(=O)[C@@H]2Cc3c([nH]c4ccccc34)C(c3ccc(OC)cc3)N2C1=S (stereo not given in full) | 76 | 0 | 7 | -1 | 3 | -8 | nt
CN(C)Cc1csc(NC(=O)Nc2ccccc2C(C)(C)C)n1 | nt | 0 | -6 | nt | 0 | 2 | nt
Cc1ccc(S(=O)(=O)N2CCCCC2)cc1NC(=O)c1ccncc1 | nt | 0 | -6 | nt | -2 | 2 | nt
O=C1c2ccccc2S(=O)(=O)N1Cc1cc(=O)n2ccsc2n1 | 104 | 0 | -1 | 383* | -2 | 10 | 1
Cc1cc(CNC(=O)C2CCC(=O)N(Cc3ccccc3F)C2)on1 (stereo not given) | 101 | 0 | -4 | 654* | 2 | 1 | 1
Cc1cc(C(=O)NN)n[nH]1 | 110 | 0 | -6 | 590* | 1 | 2 | 0
O=C(CSc1nc2ccccc2s1)NNC(=S)Nc1ccccc1 | 76 | 0 | -7 | 10 | 3 | 4 | nt
N#CC1=C(N)SC(N)=C(C#N)C1c1ccc(C(F)(F)F)cc1 | 106 | nt | nt | 5 | nt | nt | nt
CC(Oc1cccc2cccnc12)C(=O)N/N=C/c1ccc2c(c1)OCO2 (stereo not given) | 106 | 0 | 6 | 28 | 0 | 3 | nt
Cc1cc(Nc2nc3c(c(=O)n(C)c(=O)n3C)n2C)n(-c2ccc(Cl)cc2)n1 | 96 | 0 | -6 | + | -2 | 10 | 0
Cc1n[nH]c(C)c1S(=O)(=O)N(CC(=O)NC1CCCC1)c1ccc(C(C)C)cc1 | 102 | 0 | 7 | 634* | -1 | 8 | 0[21 µM]
CCN(CC)c1ncnc2ccc(Br)cc12 | 110 | 0 | -9 | 410* | 0 | -14 | 0
COc1ccccc1NS(=O)(=O)c1ccc(O)c(C(=O)OCc2cccc([N+](=O)[O-])c2)c1 | 97 | 0 | 23 | -3 | 2 | -2 | nt
COc1ccccc1-n1nnnc1SCC(=O)Nc1ccc(C)c(N)c1 | 108 | 0 | 0 | 455* | 1 | -2 | 0
O=C(O)c1cccc(S(=O)(=O)Nc2ccc(O)c(Sc3nc4ccccc4s3)c2)c1 | 102 | 1 | -4 | 3 | -3 | 1 | nt
N/C(=N\OC(=O)CSc1ccccc1)c1ccncc1 | 101 | 0 | -7 | 3 | 0 | 1 | nt
SMILES | Yeast superoxide | aDG glyco up | FAS TE block | Mot1-301 SUMO | MPTP inh | H9c2 protect | Mot1 SUMO dose
O=c1c2ccccc2ncn1Cc1ccc2c(c1)OCO2 | 104 | 0 | 0 | 428* | 0 | -4 | 1
Cc1ccc(-n2c(SCC(=O)N(C)C3CCS(=O)(=O)C3)nc3ccccc3c2=O)cc1 (stereo not given) | 102 | 0 | 3 | 499* | 0 | 10 | 0
CN(C)C(=O)CN1C(=O)c2cccc3cccc1c23 | 98 | 0 | -4 | + | -2 | 3 | 0
Cc1ccc(C(=O)Nc2nc(-c3ccc(F)cc3)cs2)o1 | 109 | 0 | 21 | 410* | 0 | -5 | -2
C=CCN(C(=O)CNC(=O)c1ccco1)C(C(=O)NC1CCCCC1)c1ccc(F)cc1 (stereo not given) | 92 | 0 | -2 | nt | 9 | 3 | nt
COc1ccc(S(=O)(=O)N2CCCC2CNC(=O)C(=O)NCc2ccccn2)cc1 (stereo not given) | 102 | 0 | 2 | 440* | -2 | 2 | 0
c1ccc(Nc2c3c(nc4ccccc24)CCC3)cc1 | 90 | 5 | 1 | -7 | 45 | -10 | nt
Cn1c(N)c(C(=O)c2ccc(Cl)c(S(=O)(=O)N3CCCCCC3)c2)c(=O)n(C)c1=O | 85 | 0 | 1 | 4 | 0 | -11 | nt
Cc1ccc(C(=O)NCCCN2CCOCC2)cc1 | 107 | 0 | -13 | 410* | -3 | -9 | 0
C/C(CC(=O)N1CCCC1)=N\NC(=O)c1cc2ccccc2cc1O | 118 | 0 | -8 | 153 | 2 | 4 | nt
COc1ccc2[nH]c(C)c(C(=O)CN3CCN(C/C=C/c4ccccc4)CC3)c2c1 | 103 | 1 | 3 | 101 | 0 | 4 | nt
COc1cc(/C=C2\NC(=S)N(C)C2=O)ccc1OCc1cccc(F)c1 | 117 | 0 | -1 | 563* | 0 | -1 | 0
CC(C)(C)c1ccc(-c2nc(C=O)c3ccccn23)cc1 | 104 | 1 | 28 | 412* | 2 | 0 | -1
Cc1c(C(=O)Nc2ccc(Cl)cc2)c2ccccn2c1C(=O)c1ccccc1 | 105 | 0 | 22 | 1 | 12 | 3 | nt
O=C(CSC1=NCCS1)Nc1nc2ccccc2s1 | 92 | 0 | -16 | 8 | -1 | -3 | nt
Cc1nc(NC(=O)CSc2nc(N)cc(N)n2)sc1C | 84 | 0 | -6 | 661* | -1 | 4 | 0
Cc1nc(C)n(CC(=O)N2CCCC(C(=O)c3cccc4ccccc34)C2)n1 (stereo not given) | 94 | 0 | -7 | 365* | 0 | 0 | -1
N#Cc1c(-c2ccco2)cc(-c2cccnc2)nc1N | 110 | 0 | -7 | 675* | 1 | 87* | 1
FC(F)(F)c1cccc(Nc2cc(-c3ccccc3)nc3ncnn23)c1 | 103 | 0 | -5 | 10 | 2 | 7 | nt
